From PubChem BioAssay (NCI) come the findings set out here.

This is part of a sample that, as a whole, favours compounds with a hit. Of some 83,000 tested, about 20% had one in any assay.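 Values shown are percent growth following 48 h exposure of cells in 96-well plates to a single concentration of compound; below 10 was considered active.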 Unmarked numbers belong to inactive results. Active and inactive are the calls of the source.

Holding throughout (experiment): NCI-60 one-dose screen, 48 h (100 = growth as untreated, 0 = no growth, -100 = all killed)
What all share (conditions): 10 µM unless noted

The test system of test [1] is DU-145 prostate.
Test [2] has as its system K-562 leukemia.
Test [3] deals with MALME-3M melanoma.
For test [4], the system named is MDA-MB-231 breast.
The subject of test [5] is RXF 393 renal.
Test [6] concerns SF-268 CNS.
Test [7] relates to SF-295 CNS.
The test system of test [8] is SF-539 CNS.
Test [9] has as its system UACC-257 melanoma.
Test [10] deals with M14 melanoma.
Test [11] concerns HCT-15 colon.
In test [12] the test system is HT29 colon.
Test [13] deals with SNB-75 CNS.
Test [14] relates to SNB-19 CNS.
Test [15] deals with U251 CNS.
Test [16] has as its system PC-3 prostate.
Test [17] deals with UACC-62 melanoma.
The subject of test [18] is LOX IMVI melanoma.
For test [19], the system named is SK-MEL-28 melanoma.
For test [20], the system named is SK-MEL-5 melanoma.

With `O=C(Nc1cccc(C(F)(F)F)c1)Nc1cccc(C(F)(F)F)c1`, the growth in test [1] was 25%; in test [2] it was 11.5%; in [3], -17.1% (active); in test [4], -34.8% (active); in test [5] it was 22.7%; in test [6], 22.7%. For the same molecule, the growth in test [7] was 4.86% (active); in test [8], 19.5%; in [9], -32.9% (active); in test [10], 13%; in test [11] it was 10.7%; in test [12], 3.56% (active). For the same molecule, the growth in test [13] was 11.1%; in test [14], 10.7%; in test [15] it was -15.3% (active); in [16], 6.31% (active); in test [17] it was 10.6%; in [18] it was 8.64% (active). The growth in test [19] was 26.8%.
Regarding `Cc1ccccc1NC(=O)N/C(N)=N/c1nc(C)c(C)s1`, the growth in test [1] was 11.2%; in test [2], 9.17% (active); in test [3], 57.1%; in [4], 50.9%; in test [5] it was 0.637% (active); in [6], 59.5%. The growth is 8.66% (active) in [7]; -26% (active) in [8]; 67.8% in test [9]; 24% in test [10]; 26.4% in test [11]; 16.6% in test [12]. Moreover, the growth is -33.2% (active) in test [13]; 39.9% in test [14]; 21.3% in test [15]; 30.6% in test [16]; 42.7% in test [17]; 37.8% in [18]. Besides, the growth in [19] was 60.7%.
Take `O=c1[nH][n+](-c2ccc(Cl)cc2)no1`: the growth is 59.7% in test [1]; 10.4% in test [2]; 84.7% in test [3]; 70.7% in [4]; 121% in test [5]; 47.7% in [6]. For the same molecule, the growth was 34.5% in [7]; 66.7% in [8]; 64.9% in test [9]; 81.5% in test [10]; 34.5% in test [11]; 95% in test [12]. Also, the growth in test [14] is 91.3%; in [15], 83.2%; in test [16] it was 72%; in [20] it was 96.1%; in test [17], 5.96% (active); in [18], 28.4%. The growth in test [19] is 77.3%.
`c1coc(-c2c3ccc(=[N+]4CCCCC4)cc-3oc3cc(N4CCCCC4)ccc23)c1`: the growth in test [1] was -96.2% (active); in [2], -49.9% (active); in [3] it was -71.9% (active); in test [4], -56.5% (active); in [5] it was -93.8% (active); in [6], -83.4% (active). Also, the growth was -75.2% (active) in test [7]; -93.3% (active) in test [8]; -75.4% (active) in test [9]; -94.3% (active) in test [10]; -80.7% (active) in [11]; -80.9% (active) in test [12]. The growth in test [14] is -93.2% (active); in test [15], -85.2% (active); in [16], -73.8% (active); in test [20], -90.7% (active); in test [17], -81.3% (active); in test [18] it was -87.2% (active). Further, in test [19], the growth was -88.7% (active).
As to `CCc1ccccc1-n1c(-c2ccc(Cl)cc2)cc(-c2ccc(Cl)cc2)c(C#N)c1=O`, the growth in test [1] was 77.1%; in test [2], 66.1%; in test [3], 90.8%; in [4] it was 101%; in [5], 93.3%; in [6], 83.6%. Also, the growth is 89% in test [7]; 104% in test [8]; 98.6% in [9]; 85.3% in test [10]; 84.3% in test [11]; 84.4% in test [12]. In addition, the growth in [14] is 109%; in [15], 84.9%; in test [16], 76.4%; in [20] it was 88.7%; in test [17], 84.8%; in test [18], 82.4%. Also, the growth in test [19] is 99.4%.
For `COc1cc(N2C(=O)c3nccnc3C2=O)cc(OC)c1OC`, the growth in test [1] was 115%; in test [2] it was 98.1%; in test [3], 96%; in [4] it was 93.1%; in test [5], 126%; in test [6] it was 111%. Also, the growth in test [7] was 110%; in [8] it was 119%; in [9], 105%; in [10], 91.8%; in test [11], 104%; in [12] it was 99.8%. Further, the growth is 106% in test [14]; 97.5% in [15]; 98.7% in [16]; 111% in [20]; 114% in test [17]; 106% in [18]. Moreover, the growth in test [19] was 108%.
`Nc1cc2c3c(cccc3c1)C(=O)N(CCN1CCCC1)C2=O`: the growth in [1] was 28.4%; in [2], 14.7%; in [3], 41.5%; in test [4], 55.2%; in [5], 48.2%; in [6] it was 33.7%. The growth in [7] is 44.5%; in test [8], 29%; in [9], 51.3%; in test [10], 49.4%; in test [11], 30.3%; in test [12], 26.2%. Moreover, the growth in test [14] was 41.9%; in [15], 28.9%; in test [16], 40.8%; in test [20], 9.37% (active); in test [17], 26.6%; in [19] it was 62.3%.
For the molecule `COc1cc(/C=C/C(=O)N2CCN(C(=O)c3cc(OC)c(OC)c(OC)c3)CC2)ccc1OCCCN1C(=O)c2cccc3cccc(c23)C1=O`, the growth in [1] was 79.1%; in test [2] it was 78.7%; in [3] it was 125%; in [4], 101%; in test [5], 74.2%; in test [6], 90.6%. Also, the growth in test [7] is 71.9%; in [8] it was 99.9%; in [9] it was 101%; in test [10], 99.3%; in test [11] it was 72%; in test [12], 91.8%. The growth in test [14] is 99.5%; in test [15], 83.4%; in test [16], 25.5%; in test [20], 75.5%; in [17], 64.3%; in test [18], 68.8%. The growth in test [19] is 81.9%.
